Reference: PubChem BioAssay (NCATS)
Inconclusive results are not listed. The source made the active and inactive calls. Unless noted, the call rests on the fitted dose curve; in most records, active means well fitted curve in either direction with a large enough effect (not every such curve was filed as active); inconclusive means small, poorly fitted or top-dose-only effect, or another doubt; inactive means flat fitted curve, though single readings scatter.

What was measured:
[1] = molecular target: Lysosomal acid glucosylceramidase (Homo sapiens) (UniProt P04062); test: Glucocerebrosidase-p2 (AID 348; in the data active means potency below about 10 µM; further: potency means the concentration at half of the fitted maximal effect); details: purified GBA, blue fluorogenic substrate, 40 min
Lysosomal acid glucosylceramidase (Homo sapiens), sequence (P04062 whole entry, looked up): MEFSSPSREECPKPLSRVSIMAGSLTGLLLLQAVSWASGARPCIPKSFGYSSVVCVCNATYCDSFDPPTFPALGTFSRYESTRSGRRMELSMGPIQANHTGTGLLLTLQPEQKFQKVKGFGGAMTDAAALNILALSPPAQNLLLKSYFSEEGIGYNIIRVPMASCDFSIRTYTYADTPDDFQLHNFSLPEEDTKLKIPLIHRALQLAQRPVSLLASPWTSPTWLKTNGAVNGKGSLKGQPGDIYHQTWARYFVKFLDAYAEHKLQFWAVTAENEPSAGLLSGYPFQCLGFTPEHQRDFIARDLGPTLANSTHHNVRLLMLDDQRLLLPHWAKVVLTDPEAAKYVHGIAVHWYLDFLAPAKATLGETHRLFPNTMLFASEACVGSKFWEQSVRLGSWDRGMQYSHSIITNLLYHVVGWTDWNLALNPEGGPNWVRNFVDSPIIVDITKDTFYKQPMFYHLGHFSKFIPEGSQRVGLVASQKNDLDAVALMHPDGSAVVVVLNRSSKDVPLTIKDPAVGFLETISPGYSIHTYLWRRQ
Summary of the method: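 Normal human glucocerebrosidase (0.2 nM) with blue fluorogenic substrate (80 uM final) in citrate/phosphate pH 5.9 with 10mM sodium taurocholate, 0.01% tween-20; 40 min RT, NaOH/glycine stop; fluorescence Ex 365/Em 440; AC50 from a titration from 0.6 nM upwards.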

[2] = AP1 Signaling Pathway (AID 357); details: ME-180 AP-1-bla reporter, EGF-induced, beta-lactamase ratio, 5 h; at 7.69 µM (top of the series) unless noted;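 further: ME-180 reporter cells stimulated with EGF at its EC50 level; on the % scale 0 is the no-effect control and ±100 the full control effect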
Summary of the method: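 First, ME-180 AP-1-bla cells were cultured overnight at 37 °C in low-serum Opti-MEM. Next, titrated compounds with EC50 EGF were incubated 5 hours. Finally, CCF4 was added for 2.5 hours and the 460/530 nm ratio recorded.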

[3] = NFAT Signaling Pathway (AID 444); details: Jurkat NFAT-bla M1, carbachol, beta-lactamase ratio, 5 h; at 7.69 µM (top of the series) unless noted;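 further: carbachol stimulus at about its EC50 of 1 µM final; on the % scale 0 is the no-effect control and ±100 the full control effect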
Summary of the method: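 Jurkat cells with NFAT-driven β-lactamase reporter and co-expressed M1 receptor, stimulated with carbachol (final 1 uM, ~EC50), compound titration, 5 h at 37 °C. CCF4 loaded 1 h at RT; 460/530 nm ratio gave %activity and AC50.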

[4] = Stat Signaling Pathway (AID 446); details: ME-180 SIE beta-lactamase reporter, IL-6 stimulated, 5 h; at 7.69 µM (top of the series) unless noted;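 further: ME-180 cervical cancer cells given 40 pM IL-6 alongside compound; SIE-controlled beta-lactamase reporter measured as 460/530 nm FRET emission ratio; on the % scale 0 is the no-effect control and ±100 the full control effect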
Summary of the method: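 FRET read-out (405 nm excitation, 460/530 nm emission) of a beta-lactamase reporter under a STAT-inducible element in ME-180 cervical carcinoma cells. Cells with compound receive 40 pM IL-6 for 5 h. Values are normalised to AC90 stimulation and AC90 JAK-inhibitor controls.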

[5] = molecular target: Glucocorticoid receptor (Homo sapiens) (UniProt P04150); test: GR-EFC Redistribution (AID 451; calls by dose curve; further: potency means the concentration at half of the fitted maximal effect); details: CHO-K1 GR-EFC translocation, beta-gal luminescence, 2 h
Glucocorticoid receptor (Homo sapiens), sequence (P04150 whole entry, looked up, the tested form may be a part): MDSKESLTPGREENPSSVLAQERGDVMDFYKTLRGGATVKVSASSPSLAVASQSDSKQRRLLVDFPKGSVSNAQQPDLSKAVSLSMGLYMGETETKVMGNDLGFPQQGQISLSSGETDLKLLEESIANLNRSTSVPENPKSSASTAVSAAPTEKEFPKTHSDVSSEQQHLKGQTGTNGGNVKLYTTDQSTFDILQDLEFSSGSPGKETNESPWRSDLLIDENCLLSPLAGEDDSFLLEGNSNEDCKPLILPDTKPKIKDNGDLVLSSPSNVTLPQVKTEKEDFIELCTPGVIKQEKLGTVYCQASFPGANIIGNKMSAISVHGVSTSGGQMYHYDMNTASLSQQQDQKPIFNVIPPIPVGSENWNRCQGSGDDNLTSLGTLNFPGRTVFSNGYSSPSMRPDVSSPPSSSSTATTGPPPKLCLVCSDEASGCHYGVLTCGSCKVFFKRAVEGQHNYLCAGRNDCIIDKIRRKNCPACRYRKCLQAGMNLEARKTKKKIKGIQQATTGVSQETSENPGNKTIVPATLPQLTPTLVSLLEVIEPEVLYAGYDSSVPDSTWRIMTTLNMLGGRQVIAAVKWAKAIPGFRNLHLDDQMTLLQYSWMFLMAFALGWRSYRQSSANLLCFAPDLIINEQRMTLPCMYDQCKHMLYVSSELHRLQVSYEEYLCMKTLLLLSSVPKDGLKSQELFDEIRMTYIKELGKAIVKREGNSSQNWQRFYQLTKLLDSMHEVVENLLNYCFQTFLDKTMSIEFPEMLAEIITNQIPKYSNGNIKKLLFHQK
Summary of the method: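 CHO-K1 cells expressing nuclear EA and GR-ED fragments of b-gal; compounds titrated up to 46 uM final, 2 h at 37 C. GR nuclear translocation read as complemented b-gal luminescence after 1 h RT detection.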

[6] = molecular target: Mitogen-activated protein kinase 10 (Mus musculus) (UniProt Q61831); test: JNK3 AlphaScreen Assay (AID 530); details: JNK3 lysate, c-Jun phosphorylation; series mostly up to 57.1 µM;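 further: kinase came from lysate of stimulated human HepG2 cells; signal reports phosphorylation of biotinylated GST-cJun 1-79 at Ser73 with 10 µM ATP; on the % scale 0 is the no-effect control and ±100 the full control effect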
Summary of the method: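 HepG2 lysate (IL-1b/TNFa pre-activated) + biotin-GST-cJun 1-79 + anti-pSer73 cJun; cpd titration, 15 min RT; ATP 10 uM start; Tris pH 7.6, MgCl2, DTT, vanadate; beads in EDTA buffer; AlphaScreen.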

[7] = molecular target: 3',5'-cyclic-AMP phosphodiesterase 4B (Homo sapiens) (UniProt Q07343); test: qHTS Assay for Inhibitors of PDE-IV (AID 607; active means well fitted activation curve with a large enough effect in the main read-out, with a control signal flat, not every such curve was filed as active; further: % of control where 0% means no effect); details: HEK293 ACTOne CNG channel cells, membrane potential fluorescence; series mostly up to 22.9 µM
3',5'-cyclic-AMP phosphodiesterase 4B (Homo sapiens), sequence (Q07343 whole entry, looked up): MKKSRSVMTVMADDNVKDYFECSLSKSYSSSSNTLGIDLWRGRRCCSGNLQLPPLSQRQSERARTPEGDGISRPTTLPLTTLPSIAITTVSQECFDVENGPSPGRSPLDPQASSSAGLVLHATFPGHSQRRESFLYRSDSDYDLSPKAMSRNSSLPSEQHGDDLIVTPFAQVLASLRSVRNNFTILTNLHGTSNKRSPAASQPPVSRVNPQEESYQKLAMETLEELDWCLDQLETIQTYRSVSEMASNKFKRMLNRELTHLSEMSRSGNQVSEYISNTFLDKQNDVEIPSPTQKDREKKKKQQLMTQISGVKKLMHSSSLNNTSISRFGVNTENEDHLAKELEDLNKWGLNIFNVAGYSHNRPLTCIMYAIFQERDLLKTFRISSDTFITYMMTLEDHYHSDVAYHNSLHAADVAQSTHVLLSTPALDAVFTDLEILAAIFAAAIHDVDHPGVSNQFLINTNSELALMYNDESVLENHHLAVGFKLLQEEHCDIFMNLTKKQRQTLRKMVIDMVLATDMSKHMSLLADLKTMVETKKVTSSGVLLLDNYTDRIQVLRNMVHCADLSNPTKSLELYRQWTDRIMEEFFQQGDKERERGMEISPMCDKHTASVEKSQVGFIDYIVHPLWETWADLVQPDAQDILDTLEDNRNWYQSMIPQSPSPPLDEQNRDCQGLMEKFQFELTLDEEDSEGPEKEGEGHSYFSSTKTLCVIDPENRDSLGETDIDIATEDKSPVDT
Summary of the method: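 Cell-based read-out of cAMP via a modified cyclic nucleotide-gated channel and membrane potential dye (535/590 nm) in HEK293 cells expressing PDE4 endogenously. Compounds tested up to 22.9 uM final; 100 uM RO 20-1724 reference.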

[8] = qHTS Assay for Lipid Storage Modulators (AID 1519; calls by dose curve); details: Drosophila S3 cells, BODIPY lipid droplet/cell ratio, laser cytometry, cells loaded with oleic acid; for activity change, negative = inhibition: at 57.5 µM (top of the series)
Summary of the method: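 Cells seeded at 5,000 per well were treated with compounds over a concentration series and loaded with oleic acid (400 uM, as added). Lipid droplet fluorescence (488 nm excitation, 500-530 nm channel) was read by laser-scanning cytometry and normalized to 20 uM Triacsin C.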

[9] = Primary qHTS for small molecule stabilizers of the endoplasmic reticulum resident proteome: Secreted ER Calcium Modulated Protein (SERCaMP) assay (AID 1508630; active means well fitted curve in the direction sought with a large enough effect; an effect the other way counts as inactive or inconclusive; further: on the % scale 0 is the no-effect control and ±100 the full control effect); details: SH-SY5Y GLuc-SERCaMP (Gaussia luciferase released on ER calcium loss) secretion, thapsigargin, luminescence; series mostly up to 38.4 µM
Summary of the method: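 The SH-SY5Y reporter protocol was run at 3 concentrations up to 38.3 uM (primary) or 11 concentrations (follow-up): 16 h compound, 100 nM thapsigargin for 4 h, then extracellular luciferase luminescence.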

[10] = molecular target: Cytochrome P450 3A4 (Homo sapiens) (UniProt P08684); test: qHTS Assay for Activators of Cytochrome P450 3A4 (AID 885; active means well fitted curve in the direction sought with a large enough effect; an effect the other way counts as inactive or inconclusive; further: nearly all actives have a fitted effect of over 65% in size); details: recombinant CYP3A4, Luciferin-PPXE luminescence, 60 min; series mostly up to 57.1 µM
Cytochrome P450 3A4 (Homo sapiens), sequence (P08684 whole entry, looked up): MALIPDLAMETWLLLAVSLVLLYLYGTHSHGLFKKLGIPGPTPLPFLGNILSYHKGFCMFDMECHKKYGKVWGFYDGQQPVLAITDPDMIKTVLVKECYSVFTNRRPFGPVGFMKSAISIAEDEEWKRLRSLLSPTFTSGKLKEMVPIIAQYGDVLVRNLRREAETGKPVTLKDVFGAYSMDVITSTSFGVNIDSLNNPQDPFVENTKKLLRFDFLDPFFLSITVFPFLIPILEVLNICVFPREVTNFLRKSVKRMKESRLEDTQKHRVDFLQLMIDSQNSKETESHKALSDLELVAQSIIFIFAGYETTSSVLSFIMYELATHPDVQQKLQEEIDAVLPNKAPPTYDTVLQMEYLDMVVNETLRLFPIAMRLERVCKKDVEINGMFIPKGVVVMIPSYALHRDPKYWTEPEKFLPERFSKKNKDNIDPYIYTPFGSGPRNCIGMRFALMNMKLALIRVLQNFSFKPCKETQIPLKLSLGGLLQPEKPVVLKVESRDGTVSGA
Summary of the method: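 Luminescent readout of luciferin formed from 25 uM Luciferin-PPXE (KM level) by 20 nM CYP3A4 in 200 mM KPO4, with 60 min NADPH-driven reaction at room temperature after 10 min compound exposure. Ketoconazole (57 uM) defined 100% inhibition.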

[11] = qHTS Assay for Identification of Small Molecule Agonists for Hypoxia Response Element Signaling Pathway (AID 914; active means well fitted activation curve with a large enough effect in the signal ratio, with a control signal flat, not every such curve was filed as active; the % refers to the signal ratio; further: % of control where 0% means no effect); details: ME-180 (cervical carcinoma) HRE-bla reporter, beta-lactamase ratio, CoCl2, 17 h; activation: stronger effect = higher value
Summary of the method: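 Compounds in a titration series were added to ME-180 reporter cells alongside an EC50 level of CoCl2. After 17 hours, beta-lactamase activity was read as the 460nm/530nm emission ratio of CCF4, giving AC50 values.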

[12] = molecular target: Glucocorticoid receptor (Homo sapiens) (UniProt P04150); test: GR-GFP Redistribution (AID 450;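 active means compounds whose dose series gives a full or clear partial fitted curve of increased nuclear translocation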; further: potency means the concentration at half of the fitted maximal effect); details: U2OS GR-GFP nuclear translocation, laser cytometry, 2 h
[13] = Confirmation and Secondary Assay for Modulators of Hemoglobin Beta Chain Splicing at IVS2 705 locus (AID 930; active means well fitted curve in the direction sought with a large enough effect; an effect the other way counts as inactive or inconclusive;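 further: HeLa cells stably expressing the EGFP-705 splicing reporter; GFP fluorescence per well restored by corrected splicing of the IVS2-705 intron in EGFP; % of control where 0% means no effect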); details: HeLa EGFP-705 splicing reporter, GFP fluorescence, 48 h; series mostly up to 38.3 µM
Summary of the method: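 Assay measures total GFP intensity per well in HeLa EGFP-705 cells after 2 days with compound; mis-splicing normally truncates EGFP, so fluorescence indicates corrected splicing.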

[14] = molecular target: Ubiquitin carboxyl-terminal hydrolase 1 (Homo sapiens) (UniProt O94782); test: Inhibitors of USP1/UAF1: Pilot qHTS (AID 504865; active means well fitted curve in the direction sought with a large enough effect; an effect the other way counts as inactive or inconclusive;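 further: rhodamine fluorescence freed from ubiquitin-rhodamine substrate followed over time; top concentration of the series differs between compounds; on the % scale 0 is the no-effect control and ±100 the full control effect; nearly all actives have a fitted effect of over 35% in size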); details: purified USP1/UAF1, Ub-rhodamine cleavage fluorescence; series mostly up to 54.9 µM
Ubiquitin carboxyl-terminal hydrolase 1 (Homo sapiens), sequence (O94782 whole entry, looked up): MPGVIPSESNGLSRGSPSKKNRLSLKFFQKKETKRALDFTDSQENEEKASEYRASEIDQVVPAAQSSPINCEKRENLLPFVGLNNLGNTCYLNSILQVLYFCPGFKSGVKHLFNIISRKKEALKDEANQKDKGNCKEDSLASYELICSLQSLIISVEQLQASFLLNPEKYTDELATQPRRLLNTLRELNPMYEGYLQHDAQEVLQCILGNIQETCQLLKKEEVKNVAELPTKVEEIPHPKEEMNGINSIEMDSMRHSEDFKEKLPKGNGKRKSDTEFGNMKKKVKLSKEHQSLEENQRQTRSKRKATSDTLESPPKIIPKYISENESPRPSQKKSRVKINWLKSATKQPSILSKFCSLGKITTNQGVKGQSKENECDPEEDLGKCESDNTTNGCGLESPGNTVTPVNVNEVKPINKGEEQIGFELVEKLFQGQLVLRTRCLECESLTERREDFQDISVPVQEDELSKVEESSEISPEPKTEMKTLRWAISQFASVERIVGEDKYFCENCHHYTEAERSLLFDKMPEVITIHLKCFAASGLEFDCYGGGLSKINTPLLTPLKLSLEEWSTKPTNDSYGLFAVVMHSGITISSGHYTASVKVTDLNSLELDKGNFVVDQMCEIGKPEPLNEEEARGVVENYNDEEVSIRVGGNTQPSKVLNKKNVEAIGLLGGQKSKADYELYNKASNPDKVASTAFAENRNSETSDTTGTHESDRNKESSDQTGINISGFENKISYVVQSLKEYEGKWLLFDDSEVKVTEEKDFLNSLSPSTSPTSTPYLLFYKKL
Summary of the method: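 Deubiquitinase activity followed as kinetic rhodamine fluorescence release from 150 nM Ub-Rho. 1 nM USP1/UAF1 with compound, after 15 min room-temperature preincubation, in HEPES pH 7.8 buffer containing TCEP, EDTA, BSA and Tween-20.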

[15] = measured here: cell count channel max response
[16] = measured here: lipid channel max response

Cn1cccc1C(=O)N1CCC[C@@]2(CCN(c3ncccn3)C2)C1
-1.14%: max response [8, 16]
inactive: Potency [1] > 11.4 µM | activity change, negative = inhibition [2] -1.25% | activity change, negative = inhibition [3] -9.56% | activity, negative = inhibition [4] -1.27% | Potency [5] > 46 µM | Potency [6] | Potency [7] | activity change, negative = inhibition [8] 1.1% | outcome [9]
-6.2%: max response [8, 15]

O=C(c1cccc(F)c1)N1CCC[C@@]2(CCN(c3ncccn3)C2)C1
inactive: Potency [1] > 11.4 µM | activity change, negative = inhibition [2] -17.6% | activity change, negative = inhibition [3] 10.1% | activity, negative = inhibition [4] 1.15% | Potency [5] > 46 µM | Potency [6] | Potency [7] | activity change, negative = inhibition [8] 3.33% | outcome [9]
7.74%: max response [8, 15]
15.7%: max response [8, 16]

CC(=O)N1CCC2(CCCN(Cc3cc(C(F)(F)F)cc(C(F)(F)F)c3)C2)CC1
inactive: Potency [1] > 11.4 µM | activity change, negative = inhibition [2] 7.77% | activity change, negative = inhibition [3] 23.8% | activity, negative = inhibition [4] -2.82% | Potency [5] > 46 µM | Potency [6] | Potency [7] | Potency [10] | activity change, negative = inhibition [8] 4.05% | outcome [9]
1.79%: max response [8, 15]
9.32%: max response [8, 16]

Cn1cccc1C(=O)N1CCC[C@@]2(CCN(C(=O)Nc3cccc(C#N)c3)C2)C1
24.9%: max response [8, 16]
inactive: Potency [1] > 11.4 µM | activity change, negative = inhibition [2] -6.67% | activity change, negative = inhibition [3] 10.5% | activity, negative = inhibition [4] -3.81% | Potency [5] > 46 µM | Potency [6] | Potency [7] | Potency [10] | activity change, negative = inhibition [8] 5.85% | outcome [9]
14.3%: max response [8, 15]

COCC(=O)N1CCC2(CC1)CCN(C(=O)NC(C)C)CC2
13.2%: max response [8, 15]
inactive: Potency [1] > 11.4 µM | activity change, negative = inhibition [2] -2.26% | activity change, negative = inhibition [3] 0.244% | activity, negative = inhibition [4] 6.66% | Potency [5] > 46 µM | Potency [6] | Potency [7] | activation [11] -5.43% | activity change, negative = inhibition [8] 0.579% | outcome [9]
16.2%: max response [8, 16]

COc1ccc2[nH]cc(CCNc3nc(-c4cccc(NS(C)(=O)=O)c4)nc4ccccc34)c2c1
-14.6%: max response [8, 15]
inactive: Potency [1] > 11.4 µM | activity change, negative = inhibition [2] -29.4% | activity, negative = inhibition [4] -28.4% | Potency [12] > 46 µM | Potency [5] > 46 µM | Potency [6] | Potency [7] | outcome [13] | activity change, negative = inhibition [8] 8.36% | Potency [14] | outcome [9]
-4.03%: max response [8, 16]

COCC(=O)N1CCC2(CCCN(C(c3ccccc3)c3ccccc3)C2)CC1
inactive: Potency [1] > 11.4 µM | activity change, negative = inhibition [2] -6.37% | activity, negative = inhibition [4] 16.7% | Potency [5] > 46 µM | Potency [6] | activity change, negative = inhibition [8] -0.272% | outcome [9]
20.6%: max response [8, 16]
15.7%: max response [8, 15]

Cn1cccc1C(=O)N1CCC2(CC1)CCN(c1ccncc1)CC2
inactive: Potency [1] > 11.4 µM | activity change, negative = inhibition [2] -0.611% | activity, negative = inhibition [4] 6.85% | Potency [5] > 46 µM | Potency [6] | Potency [7] | activity change, negative = inhibition [8] 1.02% | outcome [9]
-0.0216%: max response [8, 15]
2.95%: max response [8, 16]
